Results from PubChem BioAssay AID1159580 (chemical genetic matrix, 2015).
The campaign covered roughly 5,500 compounds. About 2,000 (36%) were called active. Another 18% or so got no clear call; they are omitted. Cut-off read from the data, not from the text of the source: active = normalized growth mostly below about 0.91 (no sharp cut-off); inconclusive = no clear call, values can overlap the other calls; inactive = mostly above about 0.92. The list shows a part of the results.

Experiment: chemical genetic growth profiling, strain panel (AID 1159580);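 note: tested at 20 µM; growth read once vehicle control cultures reached saturation at 30 °C; 1 = growth at the plate median or of vehicle wells; lower values mean less growth of the strain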
Conditions: growth OD

Measured: normalized growth

CN(Cc1cc(Br)cc(Br)c1N)C1CCCCC1
inactive: S. cerevisiae deletion strains, locus YKL009W, strain mrt4, hits give low values 1.01 | S. cerevisiae deletion strains, locus YKL068W, hits give low values 1.01 | S. cerevisiae deletion strains, locus YKL085W, strain MDH1 (second series), hits give low values 1.01 | S. cerevisiae deletion strains, locus YKL085W, strain MDH1, hits give low values 1.01 | S. cerevisiae deletion strains, locus YKL160W, strain elf1, hits give low values 1 | S. cerevisiae deletion strains, locus YKL190W, strain CNB1, hits give low values 1.02 | S. cerevisiae deletion strains, locus YKR001C, strain vps1, hits give low values 0.994 | S. cerevisiae deletion strains, locus YKR026C, strain gcn3, hits give low values 1.04 | S. cerevisiae deletion strains, locus YKR091W, strain srl3, hits give low values 1.03 | S. cerevisiae deletion strains, locus YLL001W, strain dnm1, hits give low values 1.03 | S. cerevisiae deletion strains, locus YLL026W, hits give low values 1.03 | S. cerevisiae deletion strains, locus YLL041C, strain sdh2, hits give low values 1.05 | S. cerevisiae deletion strains, locus YLR027C, strain aat2, hits give low values 1.01 | S. cerevisiae deletion strains, locus YLR039C, strain RIC1, hits give low values 1.08 | S. cerevisiae deletion strains, locus YLR058C, strain SHM2, hits give low values 1.01 | S. cerevisiae deletion strains, locus YLR102C, strain apc9, hits give low values 1.02 | S. cerevisiae deletion strains, locus YLR113W, strain HOG1, hits give low values 0.947 | S. cerevisiae deletion strains, locus YLR221C, strain rsa3, hits give low values 0.997 | S. cerevisiae deletion strains, locus YLR258W, strain gsy2, hits give low values 1.03 | S. cerevisiae deletion strains, locus YLR262C, strain YPT6 (second series), hits give low values 0.982 | S. cerevisiae deletion strains, locus YLR262C, strain YPT6, hits give low values 1.08 | S. cerevisiae deletion strains, locus YLR268W, strain sec22, hits give low values 1.01 | S. cerevisiae deletion strains, locus YLR320W, strain mms22, hits give low values 0.984 | S. cerevisiae deletion strains, locus YLR330W, strain CHS5, hits give low values 1.02 | S. cerevisiae deletion strains, locus YLR342W, strain FKS1 (second series), hits give low values 1 | S. cerevisiae deletion strains, locus YLR342W, strain FKS1, hits give low values 1.02 | S. cerevisiae deletion strains, locus YLR357W, strain rsc2, hits give low values 1.06 | S. cerevisiae deletion strains, locus YLR370C, strain arc18, hits give low values 1.04 | S. cerevisiae deletion strains, locus YLR371W, strain rom2, hits give low values 1.02 | S. cerevisiae deletion strains, locus YLR384C, strain iki3, hits give low values 1.04 | S. cerevisiae deletion strains, locus YLR418C, strain cdc73, hits give low values 1.02 | S. cerevisiae deletion strains, locus YML016C, strain PPZ1, hits give low values 1.01 | S. cerevisiae deletion strains, locus YML032C, strain rad52, hits give low values 0.986 | S. cerevisiae deletion strains, locus YML120C, strain ndi1, hits give low values 1.04 | S. cerevisiae deletion strains, locus YML124C, strain tub3, hits give low values 1.03 | S. cerevisiae deletion strains, locus YMR058W, strain fet3, hits give low values 0.995 | S. cerevisiae deletion strains, locus YMR078C, strain ctf18, hits give low values 1.04 | S. cerevisiae deletion strains, locus YMR125W, strain sto1, hits give low values 1.06 | S. cerevisiae deletion strains, locus YMR129W, hits give low values 1.04 | S. cerevisiae deletion strains, locus YMR205C, strain PFK2, hits give low values 1.04 | S. cerevisiae deletion strains, locus YMR223W, strain ubp8, hits give low values 1 | S. cerevisiae deletion strains, locus YMR231W, strain pep5, hits give low values 1.04 | S. cerevisiae deletion strains, locus YMR307W, strain GAS1, hits give low values 1.17 | S. cerevisiae deletion strains, locus YNL067W, strain RPL9B, hits give low values 0.966 | S. cerevisiae deletion strains, locus YNL071W, strain lat1, hits give low values 1.04 | S. cerevisiae deletion strains, locus YNL183C, strain NPR1, hits give low values 0.838 | S. cerevisiae deletion strains, locus YNL209W, strain ssb2, hits give low values 1.03 | S. cerevisiae deletion strains, locus YNL233W, strain BNI4, hits give low values 1.01 | S. cerevisiae deletion strains, locus YNL248C, strain rpa49, hits give low values 1.04 | S. cerevisiae deletion strains, locus YNL250W, strain rad50, hits give low values 1.05 | S. cerevisiae deletion strains, locus YNL271C, strain bni1, hits give low values 1.02 | S. cerevisiae deletion strains, locus YNL298W, strain CLA4, hits give low values 1.03 | S. cerevisiae deletion strains, locus YNL307C, strain MCK1, hits give low values 1.01 | S. cerevisiae deletion strains, locus YNL322C, strain KRE1 (second series), hits give low values 1.06 | S. cerevisiae deletion strains, locus YNL322C, strain KRE1, hits give low values 1.02 | S. cerevisiae deletion strains, locus YNR049C, strain mso1, hits give low values 1.02 | S. cerevisiae deletion strains, locus YNR052C, strain pop2, hits give low values 1.01 | S. cerevisiae deletion strains, locus YOL006C, strain TOP1, hits give low values 0.804 | S. cerevisiae deletion strains, locus YOL012C, strain htz1 2.06 | S. cerevisiae deletion strains, locus YOL147C, strain pex11, hits give low values 1.03 | S. cerevisiae deletion strains, locus YOR001W, strain rrp6, hits give low values 1.01 | S. cerevisiae deletion strains, locus YOR061W, strain CKA2, hits give low values 1.01 | S. cerevisiae deletion strains, locus YOR069W, strain VPS5, hits give low values 1.02 | S. cerevisiae deletion strains, locus YOR070C, strain gyp1, hits give low values 1.03 | S. cerevisiae deletion strains, locus YOR080W, strain dia2, hits give low values 1.07 | S. cerevisiae deletion strains, locus YOR083W, strain WHI5, hits give low values 0.988 | S. cerevisiae deletion strains, locus YOR106W, strain vam3, hits give low values 1.01 | S. cerevisiae deletion strains, locus YOR136W, strain idh2, hits give low values 1.01 | S. cerevisiae deletion strains, locus YOR144C, strain elg1, hits give low values 1.02 | S. cerevisiae deletion strains, locus YOR184W, strain ser1, hits give low values 0.935 | S. cerevisiae deletion strains, locus YOR265W, strain rbl2, hits give low values 1.05 | S. cerevisiae deletion strains, locus YOR270C, strain vph1, hits give low values 0.811 | S. cerevisiae deletion strains, locus YOR290C, strain snf2, hits give low values 1 | S. cerevisiae deletion strains, locus YOR316C, strain cot1, hits give low values 1.02 | S. cerevisiae deletion strains, locus YPL051W, strain arl3, hits give low values 0.983 | S. cerevisiae deletion strains, locus YPL078C, strain atp4, hits give low values 1.01 | S. cerevisiae deletion strains, locus YPL106C, strain sse1, hits give low values 1 | S. cerevisiae deletion strains, locus YPL240C, strain hsp82, hits give low values 1.02 | S. cerevisiae deletion strains, locus YPL241C, strain CIN2, hits give low values 1.01 | S. cerevisiae deletion strains, locus YPL256C, strain CLN2, hits give low values 0.944 | S. cerevisiae deletion strains, locus YPR119W, strain clb2, hits give low values 1.01 | S. cerevisiae deletion strains, locus YPR141C, strain kar3, hits give low values 1.02 | S. cerevisiae deletion strains, locus YPR163C, strain tif3, hits give low values 1.03 | S. cerevisiae deletion strains, locus YPR167C, strain met16, hits give low values 1.01 | S. cerevisiae deletion strains, strain wtn01, hits give low values 0.995 | S. cerevisiae strains, strain wild type, hits give low values 1.01
active: S. cerevisiae deletion strains, locus YOR231W, strain MKK1, hits give low values 0.841
